Test results as given in PubChem BioAssay AID1220 (Sanford-Burnham Center for Chemical Genomics, 2008).
Hit rate of the full screen: of about 190,000 compounds, about 1,300 (0.68%) were called active. Rule as the data show it: active = inhibition above about 50%; inactive = the rest. This excerpt belongs to a sample that is enriched for actives.

molecular target: Mannose-6-phosphate isomerase (Homo sapiens) (UniProt P34949); assay: MPI inhibition at elevated mannose 6-phosphate – biochemical, fluorescence intensity, high mannose 6-phosphate, primary screen (AID 1220); conditions: recombinant PMI enzyme, coupled fluorescence intensity; at 20 µM; stronger effect = higher value
Sequence (P34949 whole entry, looked up): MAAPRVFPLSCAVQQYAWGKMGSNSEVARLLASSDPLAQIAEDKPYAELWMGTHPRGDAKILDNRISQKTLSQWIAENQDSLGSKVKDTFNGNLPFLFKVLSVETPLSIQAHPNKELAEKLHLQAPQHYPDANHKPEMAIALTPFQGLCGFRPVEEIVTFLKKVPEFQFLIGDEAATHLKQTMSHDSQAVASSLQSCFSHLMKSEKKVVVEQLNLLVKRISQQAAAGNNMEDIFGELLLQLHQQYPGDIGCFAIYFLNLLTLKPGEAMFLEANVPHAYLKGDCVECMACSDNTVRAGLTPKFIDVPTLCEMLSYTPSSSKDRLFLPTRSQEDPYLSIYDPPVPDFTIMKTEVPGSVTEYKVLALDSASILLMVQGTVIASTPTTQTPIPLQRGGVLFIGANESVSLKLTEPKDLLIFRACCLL

SMILES | inhibition
CC(=O)NC(CCS(C)(=O)=O)C(=O)Nc1ccccc1C (stereo not given) | 3.2% (inactive)
CCOC(=O)c1c(C)cc(=O)oc1C | 3.9% (inactive)
COc1ccccc1NC(=O)c1sc2nc(-c3ccco3)ccc2c1N | 11.5% (inactive)
CC(C)CN1C(=O)c2ccc(NC(=O)c3ccco3)cc2C1=O | 6.2% (inactive)
CCOC(=O)c1ccc(NC2=CC(=O)C(=O)c3ccccc32)cc1 | 57.3% (active)
COc1ccccc1-n1c(N)c(C(=O)NCC2CCCO2)c2nc3ccccc3nc21 (stereo not given) | -18.2% (inactive)
CCN(CC)C(=O)Cn1cc(S(=O)(=O)CC(=O)NCCc2ccc(OC)c(OC)c2)c2ccccc21 | 20.4% (inactive)
Cc1ccc(Cl)cc1NC1=C/C(=N\S(=O)(=O)c2cccs2)c2ccccc2C1=O | 16.4% (inactive)
O=C(c1cc(-c2ccco2)on1)N1CCOCC1 | 26.3% (inactive)
O=C(CN1CCOCC1)Nc1ccc2c(c1)OCO2 | 4.7% (inactive)
COc1cc(-c2n[nH]c(=S)n2-c2cc(C(F)(F)F)ccc2Cl)cc(OC)c1OC | 8.8% (inactive)
COc1cc(/C=N/NC(=O)CC2(C)OCCCO2)ccc1OCc1ccc(Cl)cc1Cl | 51.1% (active)
COc1ccc(NC(=O)CSc2cc(C)ccc2C)cn1 | 10.5% (inactive)
COc1cc(CNc2ccc(N3CCOCC3)cc2)cc(Br)c1OC | 9.3% (inactive)
c1ccc2c(-n3cnnn3)cccc2c1 | 1.3% (inactive)
Cc1ccc2cccc(OC(=O)/C=C\c3ccccc3)c2n1 | 60.1% (active)
CCOC(=O)COc1ccc2ccccc2c1/C=C/[N+](=O)[O-] | 54.6% (active)
Cn1c(SCC(=O)Nc2cccc3ccccc23)nc(O)cc1=O | 26.1% (inactive)
CCCCn1c(NC(=O)c2ccccc2Cl)c(C#N)c2nc3ccccc3nc21 | 53.7% (active)
Cc1ccsc1/C=N/NC(=O)c1cc(-c2ccncc2)nc2ccccc12 | -9.2% (inactive)
CN(C)S(=O)(=O)c1ccc(NC(=S)NC(=O)Cc2ccccc2)cc1 | -3.1% (inactive)
CN1C(=S)SC(N(O)C(=O)Nc2ccc(Cl)c(Cl)c2)C1(C)C (stereo not given) | 12.6% (inactive)
O=C(NCc1ccc(/C=c2\sc3n(c2=O)CCN=3)o1)C(=O)Nc1ccccc1 | 50.9% (active)
Cc1nn(-c2ccccc2)c2[nH]c(=O)c(CNc3ccc(N4CCOCC4)cc3)cc12 | 55.6% (active)
CCOC(=O)C1=C(CSc2nc(-c3ccccc3)ccc2C#N)OC(N)=C(C#N)C1c1ccc(OC)cc1 (stereo not given) | 29.4% (inactive)

SMILES | inhibition
CC1CCC/C(=C\Nc2ccc(C(=O)O)cc2)C1=O (stereo not given) | 25.7% (inactive)
CCN(CC(=O)NCc1cccs1)C(=O)CCc1c[nH]c2ccccc12 | 8.8% (inactive)
Cc1nnc(NC(=O)CSc2nccn2C)s1 | -2.9% (inactive)
O=c1c(Cl)c(N/N=C/c2ccc(Br)cc2)cnn1-c1ccccc1 | 4.9% (inactive)
Cc1[nH][nH]c(=O)c1C(c1c(C)[nH][nH]c1=O)c1cn(C)c2ccccc12 | 54.8% (active)
N#CC(C#N)=C1C=C2C=C(N3CCCCCC3)CCC2CC1 (stereo not given) | 50.6% (active)
CC1(C(=O)NC2CCCCCCC2)CCC(=O)N1CCN1CCOCC1 (stereo not given) | -8.6% (inactive)
Clc1cccc(Cl)c1Cn1cnc2c(N3CCCCCC3)ncnc21 | 14.8% (inactive)
Nc1ccc(Cc2ccc(N)c(O)c2)cc1O | 46.8% (inactive)
Oc1cccc(C(Nc2nccs2)c2ccc3cccnc3c2O)c1 (stereo not given) | 57.6% (active)
C#CCNC(=O)C1=C[C@@H](c2cn(C(C)=O)c3ccccc23)C[C@@H](OCCCCO)O1 | 22.9% (inactive)
COc1ccccc1NC(=O)c1ccccc1S(=O)(=O)c1ccccc1[N+](=O)[O-] | 12.3% (inactive)
COc1cccc(C(=O)Nc2ccc(S(=O)(=O)Nc3onc(C)c3C)cc2)c1 | -1.9% (inactive)
COc1cc(N2CCCC2)ccc1C=O | 23% (inactive)
CC(=O)N=Cc1c(C)c(C#N)c(=O)n(C)c1O | 53% (active)
CCOC(=O)c1c(N/N=C/c2ccncc2)n[nH]c1C | -0.3% (inactive)
CCOc1cc(N2CCOCC2)c(OCC)cc1NC(=O)c1cc(C)cc(C)c1 | 40.8% (inactive)
N#C/C(=C\c1ccc(O)c([N+](=O)[O-])c1)c1nc2ccccc2s1 | 0.6% (inactive)
CCCCOC(=O)c1ccc(S(N)(=O)=O)o1 | -1.2% (inactive)
CN=c1scc(-c2ccccc2F)n1/N=C/c1ccc[nH]1 | -2.3% (inactive)
Cc1ccc2cccc(NC3OC(=O)c4ccccc43)c2n1 (stereo not given) | 59.9% (active)
CCOc1cc(N2CCOCC2)c(OCC)cc1NC(=O)c1ccc(NC(C)=O)cc1 | 26.1% (inactive)
COc1ccc2cc3cc(C(=O)NCCN4CCN(Cc5ccccc5)CC4)oc3nc2c1 | -5.6% (inactive)
N#CC1=C(N)Oc2c(ccc3ccccc23)C1c1cccs1 (stereo not given) | 3.4% (inactive)
O=C(Oc1cccc2c(O)cccc12)c1ccccc1 | 23.5% (inactive)

SMILES | inhibition
CCCCCC(=O)NC(CC(=O)OC)c1ccc2c(c1)OCO2 (stereo not given) | 2.2% (inactive)
CC1CC(C)CN(CC(=O)NC(c2ccccc2)c2ccccc2)C1 (stereo not given) | -6.3% (inactive)
CCN(CC)c1ccc(/C=N/N2CCN(Cc3cccc4ccccc34)CC2)c(O)c1 | 30.7% (inactive)
COc1ccc(NS(=O)(=O)c2cc(NC(=O)Cn3cnc4c3c(=O)n(C)c(=O)n4C)ccc2C)cc1 | 8.9% (inactive)
CCCC(=O)NC(c1cccs1)c1cc([N+](=O)[O-])c2cccnc2c1O (stereo not given) | 55.7% (active)
CCN(C(=O)COc1cccc2cccnc12)C1CCS(=O)(=O)C1 (stereo not given) | 63.2% (active)
CSc1ccc(CN2CCN(Cc3ccc([N+](=O)[O-])cc3)CC2)cc1 | 4% (inactive)
Fc1ccccc1NC(=S)NCCc1ccccc1 | -7.1% (inactive)
CN1CCN(CC(=O)Nc2ccccc2[N+](=O)[O-])CC1 | -2.9% (inactive)
CN(C)/C=N/c1nc(-c2ccc3c(c2)OCO3)cs1 | 7.4% (inactive)
NC(=O)CSc1nc2ccccc2nc1SCC(N)=O | -6.6% (inactive)
O=C(O)c1cc(-c2ccc(/C=C3/SC(=S)N(Cc4ccccc4)C3=O)o2)ccc1Cl | -34.8% (inactive)
CN1CC=C2C(C#N)=C(N)C(C#N)(C#N)C(CCc3ccccc3)C2C1 (stereo not given) | 17.3% (inactive)
COc1ccc(NC(=S)N2CCC(C(O)(c3ccccc3)c3ccccc3)CC2)cc1 | 7% (inactive)
COC(=O)c1ccccc1NC(=O)c1ccc(-c2cccc(Cl)c2)o1 | 6.9% (inactive)
O=S1(=O)N=C(N2CCc3ccccc3C2)c2ccccc21 | -8.5% (inactive)
O=C(CSc1nnc2ccccn12)Nc1ccc2c(c1)OCO2 | 13.7% (inactive)
O=C(c1ccccc1)c1cc2ccccc2o1 | -9.2% (inactive)
CC1CCN(C(=O)CSc2nnc(CNc3ccc(F)cc3)n2Cc2ccco2)CC1 | 10.7% (inactive)
COc1ccc(Cn2nnnc2C(c2ccc3ncccc3c2)N2CCN(C3CCCCC3)CC2)cc1 (stereo not given) | -3.1% (inactive)
O=C(Cn1cnc2ccccc2c1=O)NCCC(=O)Nc1ccc2c(c1)OCCO2 | -6.6% (inactive)
Oc1ccc(/C=N/NC(=S)Nc2cccnc2)c(O)c1 | -11.9% (inactive)
OC1(c2cccs2)CN(c2ccccc2)C2=[N+]1CCCC2 (stereo not given) | -12% (inactive)
O=S(=O)(c1ccc(NC(=S)Nc2ccc3c(c2)OCO3)cc1)N1CCOCC1 | 52.2% (active)
COc1cccc(OC)c1C(=O)Oc1ccc2c(c1)O/C(=C\c1ccncc1)C2=O | 7.7% (inactive)

SMILES | inhibition
Cc1cc(N/N=C/c2ccc(O)c(C)c2O)nc(-c2ccccc2O)n1 | 33.4% (inactive)
Cc1ccc(NCc2nnc(SCC(=O)NCc3ccco3)n2CC2CCCO2)c(C)c1 (stereo not given) | 8% (inactive)
Cc1ccc(C)c(-n2[nH]c3c4c(ccc3c2=O)C(=O)c2ccccc2C4=O)c1 | 58% (active)
CCc1nnc(N/N=C/c2ccc(-c3ccc([N+](=O)[O-])cc3)o2)n1N | 41.3% (inactive)
CCC(C)c1ccc(O)c(N)c1 (stereo not given) | 31.5% (inactive)
Cc1ccc(C(=O)Nc2ccc(Br)cc2)cc1S(=O)(=O)Nc1ccccn1 | 3.7% (inactive)
COc1cccc(C2CC(=O)N3CN(c4ccccc4F)CSC3=C2C#N)c1 (stereo not given) | -11.4% (inactive)
CCN(CC)c1ccc(N=Cc2ccc([N+](=O)[O-])o2)cc1 | 59.7% (active)
COc1ccc(C2CC(=O)N3CN(c4ccc(C)c(Cl)c4)CSC3=C2C#N)cc1 (stereo not given) | 19.1% (inactive)
O=C1C(=C(O)c2ccccc2)C(=O)c2ccccc21 | -47.9% (inactive)
CC(=O)Nc1c([N+](=O)[O-])cc2[nH]c(=O)[nH]c2c1[N+](=O)[O-] | 56.9% (active)
Cc1ccc2cccc(NC(=O)C(F)(F)F)c2n1 | 9.3% (inactive)
COC(=O)c1[nH]c2ccccc2c1NC(=O)CNC1CCCCC1 | 11.8% (inactive)
CS(=O)(=O)c1ccc2nc(N)sc2c1 | 6.1% (inactive)
O=C(O)c1cc(S(=O)(=O)N2CCOCC2)ccc1N1CCOCC1 | -9.3% (inactive)
CSc1ccc(C2C(C#N)=C(N)N(c3ccccc3)C3=C2C(=O)CCC3)cc1 (stereo not given) | 29.9% (inactive)
CCCCCCCCNc1nc(Cl)nc(NCCN2CCOCC2)n1 | -7.1% (inactive)
c1ccc2sc(N3CCOCC3)nc2c1 | -4.3% (inactive)
CCOC(=O)/C(=C/c1ccc(OC(=O)c2ccncc2)cc1)C(C)=O | 61.4% (active)
CCOC(=O)c1cc2c(ccn2C)n1CC(=O)N1C(C)CCCC1C (stereo not given) | 52% (active)
CCN(CC)Cc1cc(O)c(CN(CC)CC)cc1O | 54.7% (active)
COc1ccc(OC)c(C2CC(=O)N3CN(c4ccccc4F)CSC3=C2C#N)c1 (stereo not given) | 17.1% (inactive)
Cc1ccc(OCC(=O)Nc2nnc(C3CCCO3)s2)c(Br)c1 (stereo not given) | 5.8% (inactive)
O=C1c2ccccc2-c2onc3ccc(NCc4ccco4)c1c23 | 58.1% (active)
Brc1ccc(-c2noc(COc3ccc4c(c3)CCC4)n2)o1 | 14% (inactive)
